This is part of a sample that, as a whole, favours compounds with a hit. Of some 83,000 tested, about 20% had one in any assay.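 Cell lines were cultured in 96-well plates, exposed to a single compound concentration, and assessed for percent growth 48 hours later.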 Values without a mark were called inactive. Active and inactive are the calls of the source. Rule for the calls: active = growth percent below 10; inactive = the rest.
What follows are compounds tested on HL-60(TB) leukemia (assay: NCI-60 one-dose screen, 48 h (100 = growth as untreated, 0 = no growth, -100 = all killed)). Conditions: 10 µM unless noted.

Row | SMILES | growth
1 | COc1cccc(NC(=O)NCCNc2nccc(-c3c(-c4ccc(F)cc4)nc4sccn34)n2)c1 | 92.7%
2 | CCCCCCCCCCCCCC[n+]1cccc(C(N)=O)c1 | -55.9% (active)
3 | O=C(/C=C/c1ccc(Oc2ccc(Br)cc2)cc1)c1ccc(Br)cc1 | 88%
4 | O=C(O)/C=C/c1ccc2c(c1)CCC2 | 110%
5 | C#CCOC(=O)/C=C/c1cn(-c2ccccc2)nc1-c1ccc(OC)cc1 | 110%
6 | CCn1c(-c2nonc2N)nc2c(C#CC(C)(C)O)ncc(OC[C@H]3CCCNC3)c21 | 41%
7 | O=C1N/C(=N/N=C(c2ccccc2)c2ccccc2)S/C1=C\c1ccc(Br)cc1 | 89.1%
8 | Clc1ccc(N2N=C(c3cccc(Nc4ccncc4)c3)CC2c2ccc(Br)cc2)cc1 (stereo not given) | 0.656% (active)
9 | N#C/C(=C/C=C/c1cccc(Cl)c1)S(=O)c1ccccc1 (stereo not given) | -18.9% (active)
10 | O=C(S)CNC(=O)c1ccccc1 | 91%
11 | Cc1cc2cccnc2c2ncccc12 | -11.4% (active)
12 | COc1ccc(C(=O)NNc2nc(Cl)nc(N3CCN(C(c4ccccc4)c4ccccc4)CC3)n2)cc1 | 21.3%
13 | OCc1cc(CN2CCCCC2)c(O)c2ncccc12 | 33.2%
14 | C=C(C)[C@@H]1CC[C@]2(CO)CC[C@]3(C)[C@H](CC[C@@H]4[C@@](C)(CCCN)[C@H](C(=C)C)CC[C@]43C)[C@@H]12 | -54.7% (active)
15 | CN(C)c1ccc(/C=N/NC(=O)c2ccccc2Nc2cccc(C(F)(F)F)c2)cc1 | 92.1%
16 | CCCCn1c(Cc2ccc(OC)cc2)nc2cc(OC)c(OC)cc2c1=O | 79.3%
17 | Nc1cccc(Cl)c1N | 79%
18 | CCCCCCC(C(=O)OCC)(C(=O)OCC)C1CCCCCC1 | 106%
19 | COc1ccc2c(c1)/C(=C/c1c(-c3cc(OC)c(OC)c(OC)c3)nc3sccn13)C(=O)N2 | 83.4%
20 | Cc1ccc(C(=O)N2C/C(=C/c3ccc(F)cc3)C(=O)/C(=C/c3ccc(F)cc3)C2)cc1 | 81.6%

Row | SMILES | growth
21 | CCOC(=O)C(=CNc1ccccc1[N+](=O)[O-])C(=O)OCC | 90.8%
22 | Nc1ccc(Sc2ccc([N+](=O)[O-])c3nonc23)cc1 | 42.8%
23 | N#Cc1nc(-c2ccc(F)cc2)oc1S(=O)(=O)N1CCOCC1 | 16%
24 | Nc1c(C(=O)NC2CCCCC2)sc2nc3c(cc12)C(=O)CCC3 | 95.2%
25 | CN1CCN(c2ccc(NC3=C(Cl)C(=O)c4ncccc4C3=O)cc2C(F)(F)F)CC1 | -16.2% (active)
26 | COC(=O)c1cc2oc(/C=C3/SC(=S)N(N)C3=O)cc2n1Cc1ccccc1 | 53.7%
27 | Oc1ccc(N=Cc2ccc(OCc3ccccc3)cc2)cc1 | 104%
28 | Cn1cc(-c2nc(-c3c[nH]c4ncccc34)cs2)c2cc(Br)ccc21 | 79.1%
29 | COc1ccccc1/C=C1\COc2ccc(-c3ccccc3)cc2C1=O | -47.8% (active)
30 | C=C(C)[C@@H]1CC[C@]2(C)[C@H](CC=C3[C@@H]4CC(C)(C)CC[C@]4(CO)CC[C@]32C)[C@@]1(C)CCCN | -68.9% (active)
31 | c1ccc2cc(Cn3c(-c4ccc5ccccc5c4)[n+](Cc4ccc5ccccc5c4)c4ccccc43)ccc2c1 | -45.9% (active)
32 | O=C(NNc1nc(Cl)nc(N2CCN(C(c3ccccc3)c3ccccc3)CC2)n1)c1ccccc1 | -22.5% (active)
33 | CCCCCCCCCCCCCCCC(=O)NS(=O)(=O)OC[C@H]1O[C@@H](n2cnc3c(N)ncnc32)[C@H](O)[C@@H]1O | -11.6% (active)
34 | CCCC1OC(c2ccco2)OCC1CC (stereo not given) | 102%
35 | Cc1cccc2c1O/C(=C\c1ncc([N+](=O)[O-])n1C)C2=O | -9.87% (active)
36 | COc1ccc2oc3c(ccc[n+]3C)c(=O)c2c1 | 109%
37 | COc1cc(C2NN=C3c4ccccc4CCC32)cc(OC)c1OC (stereo not given) | 74.1%
38 | COc1ccc2c(c1)c(-c1ccc(-c3cn(C)c4ccc(OC)cc34)o1)cn2C | -23% (active)
39 | Cc1ccc(-c2csc(NC(=O)N3CCN(c4cc5c(cc4F)c(=O)c(C(=O)O)cn5C4CC4)CC3)n2)cc1 | -15.5% (active)
40 | CC(CN1CCN(CC(C)Nc2ccnc3cc(Cl)ccc23)CC1)Nc1ccnc2cc(Cl)ccc12 (stereo not given) | 19.8%

Source: PubChem BioAssay (NCI)
